We go through ten compounds from PubChem BioAssay (NCI).

A short description of assay [1]: NCI Yeast Anticancer Drug Screen. Data for the rad50 strain (AID 155).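 Further: 0% = growth of vehicle-only cultures of the same strain.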 The following applies: S. cerevisiae rad50 strain growth inhibition, stronger effect = higher value. In outline:
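Cells are treated with compound, grown, and their growth is then scored against vehicle-only cultures of the same repair-deficient yeast strain.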

Assay [2] is described as follows: NCI Yeast Anticancer Drug Screen. Data for the mec2-1 strain (AID 157). As to conditions: S. cerevisiae mec2-1 strain, stronger effect = higher value. An outline of the steps: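 Vehicle-treated cultures served as reference for growth inhibition of compound-exposed mec2-1 yeast.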
Assay [3] can be described thus: NCI Yeast Anticancer Drug Screen. Data for the sgs1 mgt1 strain (AID 161).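 Further: 0% = growth of cultures given vehicle only.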 As to conditions: S. cerevisiae sgs1 mgt1 strain, stronger effect = higher value. In outline:
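Inhibition of yeast growth, normalised to vehicle-treated controls, is reported for a strain bearing genetic alterations in DNA damage repair.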

The nature of assay [4]: NCI Yeast Anticancer Drug Screen. Data for the cln2 rad14 strain (AID 165).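 Further: 0% = growth equal to vehicle treated cultures.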 The following applies: S. cerevisiae cln2 rad14 strain, stronger effect = higher value. An outline of the steps: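 Each compound was tested on cln2 rad14 yeast. Inhibition of growth was calculated against vehicle-exposed controls.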
A short description of assay [5]: NCI Yeast Anticancer Drug Screen. Data for the bub3 strain (AID 167). As to conditions: S. cerevisiae bub3 mutant strain, stronger effect = higher value. In outline: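 Part of a panel of yeast mutants defective in DNA damage repair or cell cycle regulation. Each strain is grown with compound, and inhibition is calculated relative to solvent-treated cultures.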
The nature of assay [6]: NCI Yeast Anticancer Drug Screen. Data for the mlh1 rad18 strain (AID 175). The following applies: S. cerevisiae mlh1 rad18 strain growth inhibition, stronger effect = higher value. An outline of the steps:
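Vehicle-treated cultures served as the reference for growth inhibition in a yeast strain carrying DNA damage repair alterations exposed to each compound.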

The mark [7] stands for this setting: at 5.0 µM (retest, dose inferred, filed as 0.5).
The mark [8] stands for this setting: at 50.0 µM (retest, dose inferred, filed as 5.0).

About 79,000 compounds went through this panel and 15% of them were active in at least one assay; those are over-represented in the sample as a whole. Values without a mark were called inactive. Calls of active or inactive are those of the source. No stated cut-off is given here; in the data, active means growth inhibition above about 70%; inactive means the rest.

For the compound `O=[N+]([O-])/C=C/c1ccco1`, the growth inhibition in assay [1] (setting [7]) is 59%; in assay [1] (setting [8]), 99% (active); in assay [1] (at 50.0 µM), 99.5% (active); in assay [2] (setting [7]), 9%; in assay [2] (setting [8]), 100% (active); in assay [2] (at 50.0 µM), 99.3% (active). Besides, the growth inhibition in assay [3] (setting [7]) was 16%; in assay [3] (setting [8]), 100% (active); in assay [3] (at 50.0 µM), 88.8% (active); in assay [4] (setting [7]) it was 8%; in assay [4] (setting [8]) it was 99% (active); in assay [4] (at 50.0 µM), 98.5% (active). For the same compound, the growth inhibition was 3% in assay [5] (setting [7]); 99% (active) in assay [5] (setting [8]); 98.9% (active) in assay [5] (at 50.0 µM); 22% in assay [6] (setting [7]); 99% (active) in assay [6] (setting [8]); 98.9% (active) in assay [6] (at 50.0 µM).

With `CCOc1ccccc1C(=O)Oc1cccc(C)c1`, the growth inhibition is -7% in assay [1] (setting [7]); -1% in assay [1] (setting [8]); 1.95% in assay [1] (at 50.0 µM); -8% in assay [2] (setting [7]); -18% in assay [2] (setting [8]); -9.75% in assay [2] (at 50.0 µM). The growth inhibition in assay [3] (setting [7]) was -2%; in assay [3] (setting [8]), 12%; in assay [3] (at 50.0 µM), 5.55%; in assay [4] (setting [7]), -21%; in assay [4] (setting [8]), 32%; in assay [4] (at 50.0 µM), -5.2%. Moreover, the growth inhibition in assay [5] (setting [7]) is 6%; in assay [5] (setting [8]), -6%; in assay [5] (at 50.0 µM), 11.8%; in assay [6] (setting [7]) it was -19%; in assay [6] (setting [8]), 17%; in assay [6] (at 50.0 µM) it was 18.9%.

For `Cc1ccc(S(=O)(=O)/C=C/C(=O)c2ccc3ccccc3c2)cc1`, the growth inhibition in assay [1] (setting [7]) is 83% (active); in assay [1] (setting [8]) it was 86% (active); in assay [1] (at 50.0 µM), 97.2% (active); in assay [2] (setting [7]) it was 96% (active); in assay [2] (setting [8]), 95% (active); in assay [2] (at 50.0 µM), 98.4% (active). The growth inhibition in assay [3] (setting [7]) was 84% (active); in assay [3] (setting [8]) it was 96% (active); in assay [3] (at 50.0 µM) it was 95.9% (active); in assay [4] (setting [7]) it was 20%; in assay [4] (setting [8]) it was 91% (active); in assay [4] (at 50.0 µM), 96.5% (active). The growth inhibition was 47% in assay [5] (setting [7]); 96% (active) in assay [5] (setting [8]); 94.5% (active) in assay [5] (at 50.0 µM); 88% (active) in assay [6] (setting [7]); 95% (active) in assay [6] (setting [8]); 97.1% (active) in assay [6] (at 50.0 µM).

Turning to `Cc1ccc(C(=O)/C(Cl)=N/O)cc1`, the growth inhibition in assay [1] (setting [7]) was 32%; in assay [1] (setting [8]) it was 99% (active); in assay [1] (at 50.0 µM) it was 98.8% (active); in assay [2] (setting [7]), 10%; in assay [2] (setting [8]) it was 100% (active); in assay [2] (at 50.0 µM) it was 99.1% (active). Moreover, the growth inhibition in assay [3] (setting [7]) is 13%; in assay [3] (setting [8]), 100% (active); in assay [3] (at 50.0 µM) it was 97.8% (active); in assay [4] (setting [7]), 0%; in assay [4] (setting [8]) it was 99% (active); in assay [4] (at 50.0 µM), 78.7% (active). Moreover, the growth inhibition was 3% in assay [5] (setting [7]); 99% (active) in assay [5] (setting [8]); 98.8% (active) in assay [5] (at 50.0 µM); 27% in assay [6] (setting [7]); 99% (active) in assay [6] (setting [8]); 98.5% (active) in assay [6] (at 50.0 µM).

`CCCNCC/C=C/[Si](C)(C)C`: the growth inhibition in assay [1] (setting [7]) is -17%; in assay [1] (setting [8]) it was 99% (active); in assay [1] (at 50.0 µM) it was 98.7% (active); in assay [2] (setting [7]) it was -9%; in assay [2] (setting [8]), 99% (active); in assay [2] (at 50.0 µM), 96.5% (active). Also, the growth inhibition in assay [3] (setting [7]) is -3%; in assay [3] (setting [8]) it was 99% (active); in assay [3] (at 50.0 µM), 97.6% (active); in assay [4] (setting [7]), 4%; in assay [4] (setting [8]) it was 99% (active); in assay [4] (at 50.0 µM), 98.5% (active). Moreover, the growth inhibition in assay [5] (setting [7]) is -2%; in assay [5] (setting [8]), 99% (active); in assay [5] (at 50.0 µM) it was 98.8% (active); in assay [6] (setting [7]), 10%; in assay [6] (setting [8]), 99% (active); in assay [6] (at 50.0 µM), 98.8% (active).

For the compound `CC(=O)OC(C)C1C2=C(C(=O)CC1(C)O)C(=O)c1c(ccc(-c3ccc4c(c3O)C(=O)C3=C(C4=O)C(C(C)OC(C)=O)C(C)(O)CC3=O)c1O)C2=O` (stereo not given), the growth inhibition in assay [1] (setting [7]) was 21%; in assay [1] (setting [8]) it was 94% (active); in assay [1] (at 50.0 µM), 72.8% (active); in assay [2] (setting [7]), 10%; in assay [2] (setting [8]), 95% (active); in assay [2] (at 50.0 µM), 79.6% (active). The growth inhibition in assay [3] (setting [7]) is 44%; in assay [3] (setting [8]), 86% (active); in assay [3] (at 50.0 µM), 76.5% (active); in assay [4] (setting [7]), 12%; in assay [4] (setting [8]), 67%; in assay [4] (at 50.0 µM), 70.8% (active). The growth inhibition in assay [5] (setting [7]) was 13%; in assay [5] (setting [8]) it was 85% (active); in assay [5] (at 50.0 µM), 70.7% (active); in assay [6] (setting [7]) it was 28%; in assay [6] (setting [8]) it was 94% (active); in assay [6] (at 50.0 µM), 76.7% (active).

Regarding `NC(=O)C#CC#CC#CCO`, the growth inhibition in assay [1] (setting [7]) was 11%; in assay [1] (setting [8]) it was 62%; in assay [1] (at 50.0 µM), 92.8% (active); in assay [2] (setting [7]), 24%; in assay [2] (setting [8]), 62%; in assay [2] (at 50.0 µM), 94.8% (active). Moreover, the growth inhibition is 18% in assay [3] (setting [7]); 78% (active) in assay [3] (setting [8]); 94% (active) in assay [3] (at 50.0 µM); 25% in assay [4] (setting [7]); 39% in assay [4] (setting [8]); 91.8% (active) in assay [4] (at 50.0 µM). For the same compound, the growth inhibition in assay [5] (setting [7]) is 38%; in assay [5] (setting [8]) it was 77% (active); in assay [5] (at 50.0 µM) it was 93.5% (active); in assay [6] (setting [7]), 19%; in assay [6] (setting [8]) it was 67%; in assay [6] (at 50.0 µM), 92.7% (active).

As to `CC(c1ccccc1C(=O)O)c1cccc2ccccc12` (stereo not given), the growth inhibition in assay [1] (setting [7]) is 4%; in assay [1] (setting [8]), 89% (active); in assay [1] (at 50.0 µM) it was 87.3% (active); in assay [2] (setting [7]), -3%; in assay [2] (setting [8]), 91% (active); in assay [2] (at 50.0 µM) it was 92.3% (active). The growth inhibition in assay [3] (setting [7]) is 6%; in assay [3] (setting [8]), 90% (active); in assay [3] (at 50.0 µM), 83.3% (active); in assay [4] (setting [7]), 6%; in assay [4] (setting [8]) it was 98% (active); in assay [4] (at 50.0 µM), 97.5% (active). Besides, the growth inhibition is -7% in assay [5] (setting [7]); 88% (active) in assay [5] (setting [8]); 91.5% (active) in assay [5] (at 50.0 µM); -12% in assay [6] (setting [7]); 92% (active) in assay [6] (setting [8]); 92.8% (active) in assay [6] (at 50.0 µM).

For the compound `COc1ccc(/C=C2\CN(C)C/C(=C\c3ccc(OC)c(OC)c3OC)C2=O)c(OC)c1OC`, the growth inhibition is 27% in assay [1] (setting [7]); 96% (active) in assay [1] (setting [8]); 85.4% (active) in assay [1] (at 50.0 µM); 1% in assay [2] (setting [7]); 97% (active) in assay [2] (setting [8]); 93.5% (active) in assay [2] (at 50.0 µM). For the same compound, the growth inhibition in assay [3] (setting [7]) was 7%; in assay [3] (setting [8]) it was 98% (active); in assay [3] (at 50.0 µM) it was 92% (active); in assay [4] (setting [7]), 7%; in assay [4] (setting [8]), 86% (active); in assay [4] (at 50.0 µM), 91.2% (active). Moreover, the growth inhibition in assay [5] (setting [7]) is 14%; in assay [5] (setting [8]) it was 96% (active); in assay [5] (at 50.0 µM), 95.8% (active); in assay [6] (setting [7]), -4%; in assay [6] (setting [8]), 97% (active); in assay [6] (at 50.0 µM), 91.3% (active).

`O=[N+]([O-])c1cnc(F)c(Br)c1`: the growth inhibition in assay [1] (setting [7]) was 99% (active); in assay [1] (setting [8]), 99% (active); in assay [1] (at 50.0 µM), 99.1% (active); in assay [2] (setting [7]) it was 99% (active); in assay [2] (setting [8]), 100% (active); in assay [2] (at 50.0 µM) it was 99.2% (active). Besides, the growth inhibition in assay [3] (setting [7]) was 99% (active); in assay [3] (setting [8]), 99% (active); in assay [3] (at 50.0 µM), 99.2% (active); in assay [4] (setting [7]), 98% (active); in assay [4] (setting [8]), 99% (active); in assay [4] (at 50.0 µM) it was 98.7% (active). The growth inhibition was 99% (active) in assay [5] (setting [7]); 99% (active) in assay [5] (setting [8]); 99.1% (active) in assay [5] (at 50.0 µM); 99% (active) in assay [6] (setting [7]); 99% (active) in assay [6] (setting [8]); 99.3% (active) in assay [6] (at 50.0 µM).
